TDP1 cell noCPT: qHTS for Inhibitors of human tyrosyl-DNA phosphodiesterase 1 (TDP1): qHTS in cells in absence of CPT; DT40 Tdp1-/- hTDP1 cells, no CPT, ATP luminescence, 48 h; Potency, µM (titrated, usually from 46.2 µM), inactives show at the top dose activity change, negative = growth inhibition, hits mostly inhibitors; actives 15% (n = 420,000); note: potency is the fitted concentration of half-maximal effect; % is set by controls: 0 for no effect and ±100 for the full control effect; nearly all actives have a fitted effect of over 55% in size
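Luminescent ATP content (CellTiter-Glo) served as the growth readout. Knockout chicken DT40 cells expressing human TDP1 were exposed to compounds without camptothecin for a minimum 48 hr at 37 °C.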
TGFb inhibitor: TGF-b pathway inhibition | Potency, µM (titrated, usually from 46.1 µM), inactives show at the highest dose activity, negative = inhibition, actives largely listed as inhibitors | HepG2 CAGA-GFP TGF-b/SMAD3 reporter, GFP fluorescence, 18 h; TGF-beta stimulated, 500 pg/mL final | actives 1.2% (n = 410,000) | AID 588855; note: potency is the fitted concentration of half-maximal effect; % is set by controls: 0 for no effect and ±100 for the full control effect; nearly all actives have a fitted effect of over 65% in size
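HEPG2 CAGA-GFP reporter cells (1000/well, DMEM with 1% FBS) received compounds, then recombinant TGF-beta at 500 pg/mL final for 18 hours at 37 degrees C. Per-cell GFP summed per well was normalised to unstimulated and stimulated DMSO controls before curve fitting.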
TDP1 cell CPT: growth inhibition of DT40 Tdp1-/-;hTDP1 cells with camptothecin (screen for TDP1 inhibitors); chicken DT40 Tdp1-/-;hTDP1 cells + 20 nM CPT, ATP luminescence, 48 h; Potency, µM (titrated, usually from 46.2 µM), for the others: at the top dose activity change, negative = growth inhibition, usual class: inhibitors; actives 12% (n = 420,000); note: potency is the fitted concentration of half-maximal effect; % is set by controls: 0 for no effect and ±100 for the full control effect; nearly all actives have a fitted effect of over 55% in size
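Cell growth measured by CellTiter-Glo luminescence after a minimum 48 h, 37 C compound exposure with 20 nM CPT in Tdp1-knockout DT40 cells stably expressing hTDP1, seeded 400/well; qHTS titration format.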
HepG2 viability: counter-screen for TGF-b inhibitors: cytotoxicity in HepG2 cells. AID 588856. actives 0.76% (n = 410,000). HepG2 CAGA-GFP viability, ATP luminescence, 18 h. Potency, µM (doses to about 46.1 µM), without a hit: at the highest dose activity change, negative = cytotoxicity, hits mostly cytotoxic; note: potency is the fitted concentration of half-maximal effect
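CellTiter-Glo luminescence gave cytotoxicity after 18 hours at 37 degrees C. The cells were HepG2 CAGA-GFP in 1% FBS DMEM, stimulated with 500 pg/mL TGF-beta after compound addition. %Activity was normalised to no-cell wells (complete cell-killing) and DMSO (no toxicity), and curves were fitted and classified.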
TDP1 block: blocks human tyrosyl-DNA phosphodiesterase 1 | Q9NUW8 | recombinant TDP1, AlphaScreen DNA substrate cleavage | Potency, µM (titrated, usually from 130 µM), without a hit: at the top dose activity change, negative = inhibition, actives largely listed as inhibitors | actives 0.28% (n = 350,000); note: potency is the fitted concentration of half-maximal effect; % is set by controls: 0 for no effect and ±100 for the full control effect; nearly all actives have a fitted effect of over 40% in size
Target sequence (Q9NUW8 whole entry, looked up): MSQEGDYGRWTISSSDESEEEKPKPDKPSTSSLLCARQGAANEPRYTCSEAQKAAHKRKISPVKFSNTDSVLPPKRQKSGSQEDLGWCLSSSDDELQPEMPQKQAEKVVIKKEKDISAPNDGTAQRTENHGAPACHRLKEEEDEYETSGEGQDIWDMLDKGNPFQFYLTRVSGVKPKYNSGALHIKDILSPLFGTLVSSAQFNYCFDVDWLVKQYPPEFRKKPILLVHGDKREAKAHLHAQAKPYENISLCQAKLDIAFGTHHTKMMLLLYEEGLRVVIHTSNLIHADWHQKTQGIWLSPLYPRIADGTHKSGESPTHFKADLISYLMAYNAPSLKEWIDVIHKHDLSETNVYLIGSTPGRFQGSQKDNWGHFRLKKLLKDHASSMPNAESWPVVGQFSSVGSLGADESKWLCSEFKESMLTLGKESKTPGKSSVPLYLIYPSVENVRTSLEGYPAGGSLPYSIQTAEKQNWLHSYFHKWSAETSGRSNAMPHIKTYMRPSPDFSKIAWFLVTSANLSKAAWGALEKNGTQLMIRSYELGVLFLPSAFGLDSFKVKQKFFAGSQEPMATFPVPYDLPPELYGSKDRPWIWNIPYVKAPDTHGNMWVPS
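E. coli-derived human Tdp1, 1 nM final. Cpd preinc 15 min RT; substrate 15 nM final, 5 min RT; AS bead mix 10 ug/ml final, 10 min RT. Signal loss = tyrosine-FITC cleavage. No-enzyme wells = max signal.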
IL-1B inflam inh: inflammasome signaling inhibition, IL-1 beta readout; actives 4.7% (n = 360,000); THP-1 LPS/ATP IL-1B secretion, AlphaLISA, 16 h; active compounds read low; AID 743279; activity change, % at 57.5 µM; in the data active = activity change below about -50%; inconclusive = mostly about -30% to -49%; note: % is set by controls: 0 for no effect and ±100 for the full control effect
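Secreted IL-1B measured by AlphaLISA bead assay after 16 h compound exposure of THP-1 cells; compounds (final up to 57.5 uM) added 1 h before LPS (250 ng/mL) and ATP (1.25 mM) stimulation; lower signal means less secretion.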
The depositor's hits bear a star; i = inactive; ? = inconclusive; . = no result shown; ! = not confirmed by another sample; [ ] = another dose, or the depositor's remark. Most compounds without a hit are left out; they make up all but 19% or so of the library. Unless noted, calls come from the whole dose curve; as a rule, active = well fitted curve in the direction sought with a large enough effect; inconclusive = small, poorly fitted or top-dose-only effect, or another doubt; inactive = no such curve, though single readings can be large; an effect the other way counts as inactive or inconclusive.

SMILES | TDP1 cell noCPT | TGFb inhibitor | TDP1 cell CPT | HepG2 viability | TDP1 block | IL-1B inflam inh
Cc1ccc(C)c(Cn2nnc3c(=O)[nH]c(C(=O)NCc4ccco4)nc32)c1 | -26.4% | -14.2% | ? | 0.0% | 5.0% | 32.3
CC1(C)N=C(N)N=C(N)N1c1ccc(CCCCc2ccccc2)cc1 | 0.366µM* | ? | 0.651µM* | -52.6% | . | ?
Cc1ccc(N(CC(=O)NCc2ccccc2Cl)S(=O)(=O)c2c(C)noc2C)cc1 | ? | -9.0% | 6.9% | -0.2% | 1.4% | -17.2
CCOc1ccc(-c2nonc2NC(=O)c2oc3cc(C)ccc3c2C)cc1OCC | -24.5% | -2.0% | -7.5% | -7.4% | 4.9% | .
O=C1C=C(c2cccc(Br)c2)C[C@@H](c2ccc(Cl)cc2)C1 | ? | ? | 16.4µM* | -20.2% | 0.0% | -1.0
CCn1cc(S(=O)(=O)CC(=O)Nc2cc(C)on2)c2ccccc21 | ? | -4.9% | -25.7% | -28.9% | 7.8% | 47.5
Cc1ccc([N+](=O)[O-])cc1NC(=O)c1c(-c2ccccc2)noc1C | 1.5% | 17.9% | 5.6% | -10.3% | 3.6% | 7.4
Cc1cc(C)nc(/N=C(\N)N(Cc2ccccc2)Cc2ccccc2)n1 | ? | ? | ? | -27.9% | 0.6% | -72.0*
CCCCC(=O)Nc1ccc(C(=O)OCc2cc(=O)n3nc(C4CC4)sc3n2)cc1 | ? | -5.2% | -29.6% | -19.8% | -1.2% | .
COc1cc2cc(CNc3ccc(C)cc3)c(=O)n(CC(=O)Nc3ccc(F)cc3F)c2cc1OC | 16.4µM* | -24.2% | ? | -1.8% | 2.8% | .
O=C1C(Cc2ccccc2)Nc2ncnc(N3CCCCC3)c2N1Cc1ccc(Br)cc1 (centres undefined) | ? | ? | ? | 3.16µM*! | 3.1% | ?
Cc1cc([N+](=O)[O-])nn1CC(=O)Nc1sc2c(c1C(N)=O)CCCC2 | 1.9% | 7.2% | 7.5% | 2.0% | 2.5% | 21.7
Cc1nnc(NC(=O)CSC2CCCCC2)s1 | 5.8µM* | -0.8% | 1.84µM* | -2.9% | 3.1% | 2.6
COC(=O)c1ccccc1NC(=O)Nc1ccc(C(=O)N2CCCC2)cc1 | -19.3% | ? | -3.4% | 6.9% | 8.8% | 11.8
CC1CCCC(C)N1C(=O)c1ccc(S(=O)(=O)NCc2ccco2)cc1 (centres undefined) | 23.1µM* | ? | ? | -3.0% | 0.0% | 30.9
Oc1cccc(C(O)CNCc2ccc(-c3ccccc3)cc2)c1 (centres undefined) | ? | ? | 18.4µM* | -105.4% | 5.5% | -50.9*
O=C(c1cc(-c2ccccn2)nc2ccc(Br)cc12)N1CCN(S(=O)(=O)c2ccccc2)CC1 | ? | 6.5% | ? | -2.0% | 6.0% | 49.9
COc1cc(NC(=O)/C=C/c2ccccc2)c(C(=O)O)cc1OC | ? | -21.5% | ? | 0.4% | . | -3.9
COc1ccc(CC(N)c2csc(NC(=O)C(c3ccccc3)c3ccccc3)n2)cc1 (centres undefined) | 6.51µM* | ? | 18.4µM* | 11.2µM* | . | -51.9*
CCc1nc2ccc(C(=O)NCCOc3ccc(OC)cc3)cn2c1N(CC)CCOC | ? | ? | ? | -17.6% | . | -15.8
CCN(CC)S(=O)(=O)c1cccc(-c2nnc(SCC(=O)c3cc(C)n(C4CC4)c3C)o2)c1 | 16.4µM* | -3.6% | ? | 3.0% | 7.1% | 6.1
COc1ccc(/C=N\NC(=O)c2ccccc2OC)cc1COc1ccccc1C | ? | 20.8% | 16.4µM* | -14.5% | 2.8%[56.1 µM] | -18.8
COc1ccc(C(=O)CSc2nnc(CNC(=O)c3ccc(S(=O)(=O)N(C)C)cc3)o2)cc1 | -22.0% | -23.9% | -17.4% | -26.2% | 2.3% | 9.8
O=C(Nc1ccc([N+](=O)[O-])cc1)c1cc2ccccc2nc1Cl | ? | -19.7% | ? | -17.6% | -2.5% | -10.0
O=C1CN2C(=Nc3ccc(Br)cc3C2c2ccccc2)CCN1 (centres undefined) | -22.4% | 15.5% | -6.8% | -34.5% | 2.0% | 25.3
SMILES | TDP1 cell noCPT | TGFb inhibitor | TDP1 cell CPT | HepG2 viability | TDP1 block | IL-1B inflam inh
Cc1ccc(C(=O)CCC(=O)NCc2ccc(Cl)cc2)cc1 | -6.3% | -1.0% | -10.3% | 1.2% | 0.7% | 5.3
CCC(C)[C@H]1CN=C(N)N1CC1CCCCC1 (some centres undefined) | 2.31µM* | -5.3% | 2.59µM* | -4.3% | . | -1.4
CN(Cc1ccccc1)Cc1nc2c(c(=O)n(C)c(=O)n2C)n1CCCc1ccccc1 | 15.8µM* | 1.6% | 18.4µM* | -6.4% | 5.2% | -24.1
Cc1ccc(N)cc1NC(=O)CN1CCOCC1 | 3.5% | 8.8% | 0.2% | -0.8% | 4.7% | 13.4
COc1ccc(CC(=O)Nc2cc3oc4ccccc4c3cc2OC)cc1 | ? | 0.0% | ? | -21.5% | 0.0% | ?
CC(=O)N(c1ccc2oc(=O)sc2c1)S(=O)(=O)c1ccc(C(=O)O)cc1 | -15.9% | 9.6% | 1.0% | 9.4% | 6.0% | 12.0
CCc1nc2ccc(C(=O)Nc3cccc(NS(C)(=O)=O)c3)cn2c1N(C)Cc1nccn1C | -22.2% | 14.4% | 2.2% | -1.3% | . | 2.6
COc1ccc(-c2cn3c(n2)sc2cc(C(=O)NC(C)C45CC6CC(CC(C6)C4)C5)ccc23)cc1 (centres undefined) | ? | 0.5% | ? | -2.4% | 0.0% | .
C[C@@]12C(=O)OC(=O)[C@@]1(C)[C@@H]1CC[C@@H]2O1 | 29.9µM* | . | 29.9µM* | . | 15.5% | .
CC(=O)c1sc(NC(=O)c2cc(-c3ccccc3)nn2-c2ccccc2)nc1C | 6.51µM* | -0.2% | 8.2µM* | -5.5% | 0.0% | -61.3*
CCCn1c(C)cc(C(=O)COC(=O)c2cc(S(=O)(=O)NCC(C)C)c(Cl)cc2Cl)c1C | 14.6µM* | 0.0% | ? | -4.2% | 2.0% | -3.0
O=C(O)c1ccc2c(c1)C(=O)N([C@H](Cc1ccc3ccccc3c1)C(=O)O)C2=O | . | . | . | . | 3.8% | .
Cc1cccc(NC(=O)CCCN2C(=O)C(c3ccccc3)Oc3cccnc32)c1C (centres undefined) | ? | -6.8% | ? | -20.7% | 0.9% | -7.8

Screening results from PubChem.
